In test [1] the test system is Epidermal growth factor receptor (Homo sapiens), P00533 [T790M]. The settings on record: at 1 µM.
Test [2] relates to Epidermal growth factor receptor (Homo sapiens), P00533 [L858R,T790M]. The settings on record: at 0.1 µM.
Test [3] shares this test system. The settings on record: at 1 µM.
Test [4] deals with Ephrin type-A receptor 2 (Homo sapiens) (UniProt P29317). The settings on record: at 0.1 µM.
The target is the same in test [5]. The settings on record: at 1 µM.
Test [6] deals with T1, Ephrin type-A receptor 3 (Homo sapiens) (UniProt P29320).
T1 sequence (whole entry): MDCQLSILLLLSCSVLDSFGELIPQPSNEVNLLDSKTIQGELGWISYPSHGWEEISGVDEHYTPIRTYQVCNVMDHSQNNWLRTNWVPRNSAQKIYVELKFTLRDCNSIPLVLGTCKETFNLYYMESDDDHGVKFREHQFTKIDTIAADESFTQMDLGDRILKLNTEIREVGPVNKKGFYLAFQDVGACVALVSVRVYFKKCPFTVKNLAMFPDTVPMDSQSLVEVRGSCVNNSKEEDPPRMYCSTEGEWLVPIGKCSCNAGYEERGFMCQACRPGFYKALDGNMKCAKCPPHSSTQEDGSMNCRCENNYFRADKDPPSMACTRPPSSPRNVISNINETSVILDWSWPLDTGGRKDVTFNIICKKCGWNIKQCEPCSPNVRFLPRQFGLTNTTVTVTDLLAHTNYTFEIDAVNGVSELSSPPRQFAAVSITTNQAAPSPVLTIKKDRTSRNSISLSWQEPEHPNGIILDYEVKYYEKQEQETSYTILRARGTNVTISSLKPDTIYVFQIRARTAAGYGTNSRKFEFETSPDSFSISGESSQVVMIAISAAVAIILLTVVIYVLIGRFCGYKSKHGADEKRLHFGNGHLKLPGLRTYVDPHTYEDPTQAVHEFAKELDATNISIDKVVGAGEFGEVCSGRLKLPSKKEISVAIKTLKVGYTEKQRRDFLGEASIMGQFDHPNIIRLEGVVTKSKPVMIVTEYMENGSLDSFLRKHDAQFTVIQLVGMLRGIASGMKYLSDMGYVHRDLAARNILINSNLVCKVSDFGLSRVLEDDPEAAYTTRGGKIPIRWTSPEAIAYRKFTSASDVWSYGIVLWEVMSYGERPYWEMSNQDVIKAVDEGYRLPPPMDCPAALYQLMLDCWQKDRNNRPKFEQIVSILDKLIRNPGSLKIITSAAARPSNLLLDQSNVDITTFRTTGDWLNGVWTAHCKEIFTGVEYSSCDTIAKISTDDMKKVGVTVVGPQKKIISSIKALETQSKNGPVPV
The settings on record: at 0.1 µM.

Test [7] concerns the target T1, Ephrin type-A receptor 3 (Homo sapiens). The settings on record: at 1 µM.
For test [8], the target named is Ephrin type-A receptor 4 (Homo sapiens) (UniProt P54764). The settings on record: at 0.1 µM.
Test [9] shares this target. The settings on record: at 1 µM.
Test [10] deals with T2, Ephrin type-B receptor 2 (Homo sapiens) (UniProt P29323).
T2 sequence (whole entry): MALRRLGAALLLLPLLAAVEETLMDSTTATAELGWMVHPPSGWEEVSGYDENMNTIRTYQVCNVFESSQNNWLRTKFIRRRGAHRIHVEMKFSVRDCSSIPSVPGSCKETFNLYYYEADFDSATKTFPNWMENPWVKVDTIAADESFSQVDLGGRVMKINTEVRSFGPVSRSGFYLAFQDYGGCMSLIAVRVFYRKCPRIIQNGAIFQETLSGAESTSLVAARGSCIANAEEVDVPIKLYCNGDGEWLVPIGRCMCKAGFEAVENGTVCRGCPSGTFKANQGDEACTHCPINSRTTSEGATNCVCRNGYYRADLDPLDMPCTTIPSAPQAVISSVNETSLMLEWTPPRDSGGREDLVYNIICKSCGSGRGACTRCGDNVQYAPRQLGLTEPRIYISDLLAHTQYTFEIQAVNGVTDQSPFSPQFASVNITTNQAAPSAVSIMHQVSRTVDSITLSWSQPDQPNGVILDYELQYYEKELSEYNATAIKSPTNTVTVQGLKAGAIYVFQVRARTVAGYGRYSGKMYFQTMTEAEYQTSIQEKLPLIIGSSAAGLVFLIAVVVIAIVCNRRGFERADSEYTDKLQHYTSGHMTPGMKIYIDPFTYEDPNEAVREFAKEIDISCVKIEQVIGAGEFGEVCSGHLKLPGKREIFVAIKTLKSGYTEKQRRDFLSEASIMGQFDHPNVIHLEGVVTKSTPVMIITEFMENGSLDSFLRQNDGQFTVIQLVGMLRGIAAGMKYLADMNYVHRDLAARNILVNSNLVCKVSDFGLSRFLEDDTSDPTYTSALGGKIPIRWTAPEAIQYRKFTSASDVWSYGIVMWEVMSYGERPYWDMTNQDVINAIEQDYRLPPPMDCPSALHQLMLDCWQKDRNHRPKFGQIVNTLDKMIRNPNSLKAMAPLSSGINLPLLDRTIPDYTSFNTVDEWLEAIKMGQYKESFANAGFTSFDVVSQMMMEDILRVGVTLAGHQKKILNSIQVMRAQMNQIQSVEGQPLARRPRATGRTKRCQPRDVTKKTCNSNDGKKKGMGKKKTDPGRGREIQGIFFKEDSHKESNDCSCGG
The settings on record: at 0.1 µM.

Test [11] concerns the target T2, Ephrin type-B receptor 2 (Homo sapiens). The settings on record: at 1 µM.
The target in test [12] is T3, Ephrin type-B receptor 3 (Homo sapiens) (UniProt P54753).
T3 sequence (whole entry): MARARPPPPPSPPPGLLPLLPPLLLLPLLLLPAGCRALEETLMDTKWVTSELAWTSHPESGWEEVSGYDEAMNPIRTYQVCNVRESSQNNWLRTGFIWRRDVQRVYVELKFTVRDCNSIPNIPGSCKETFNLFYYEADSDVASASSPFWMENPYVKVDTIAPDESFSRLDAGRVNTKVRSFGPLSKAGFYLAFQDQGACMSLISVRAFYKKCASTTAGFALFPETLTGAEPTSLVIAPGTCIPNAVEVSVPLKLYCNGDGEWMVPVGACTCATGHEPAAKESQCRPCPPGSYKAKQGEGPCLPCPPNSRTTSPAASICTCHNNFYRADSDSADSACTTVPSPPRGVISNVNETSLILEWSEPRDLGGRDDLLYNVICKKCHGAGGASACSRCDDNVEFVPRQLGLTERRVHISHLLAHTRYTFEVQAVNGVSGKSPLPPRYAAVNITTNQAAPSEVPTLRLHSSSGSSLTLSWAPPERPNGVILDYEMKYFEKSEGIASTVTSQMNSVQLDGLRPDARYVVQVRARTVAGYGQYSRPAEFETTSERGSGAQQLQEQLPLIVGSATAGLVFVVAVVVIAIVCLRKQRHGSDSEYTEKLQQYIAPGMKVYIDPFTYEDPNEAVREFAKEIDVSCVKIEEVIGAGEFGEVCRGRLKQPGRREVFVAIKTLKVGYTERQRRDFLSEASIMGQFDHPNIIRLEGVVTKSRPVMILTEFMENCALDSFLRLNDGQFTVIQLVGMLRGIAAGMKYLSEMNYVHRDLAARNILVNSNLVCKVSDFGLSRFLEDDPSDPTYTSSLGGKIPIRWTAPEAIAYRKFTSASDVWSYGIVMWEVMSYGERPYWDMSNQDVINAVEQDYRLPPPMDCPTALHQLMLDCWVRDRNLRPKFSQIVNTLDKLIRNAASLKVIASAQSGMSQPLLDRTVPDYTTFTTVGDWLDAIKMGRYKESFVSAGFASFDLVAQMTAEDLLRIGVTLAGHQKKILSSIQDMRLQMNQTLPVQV
The settings on record: at 0.1 µM.

Test [13] concerns the target T3, Ephrin type-B receptor 3 (Homo sapiens). The settings on record: at 1 µM.
Test [14] addresses T4, Ephrin type-B receptor 4 (Homo sapiens) (UniProt P54760).
T4 sequence (whole entry): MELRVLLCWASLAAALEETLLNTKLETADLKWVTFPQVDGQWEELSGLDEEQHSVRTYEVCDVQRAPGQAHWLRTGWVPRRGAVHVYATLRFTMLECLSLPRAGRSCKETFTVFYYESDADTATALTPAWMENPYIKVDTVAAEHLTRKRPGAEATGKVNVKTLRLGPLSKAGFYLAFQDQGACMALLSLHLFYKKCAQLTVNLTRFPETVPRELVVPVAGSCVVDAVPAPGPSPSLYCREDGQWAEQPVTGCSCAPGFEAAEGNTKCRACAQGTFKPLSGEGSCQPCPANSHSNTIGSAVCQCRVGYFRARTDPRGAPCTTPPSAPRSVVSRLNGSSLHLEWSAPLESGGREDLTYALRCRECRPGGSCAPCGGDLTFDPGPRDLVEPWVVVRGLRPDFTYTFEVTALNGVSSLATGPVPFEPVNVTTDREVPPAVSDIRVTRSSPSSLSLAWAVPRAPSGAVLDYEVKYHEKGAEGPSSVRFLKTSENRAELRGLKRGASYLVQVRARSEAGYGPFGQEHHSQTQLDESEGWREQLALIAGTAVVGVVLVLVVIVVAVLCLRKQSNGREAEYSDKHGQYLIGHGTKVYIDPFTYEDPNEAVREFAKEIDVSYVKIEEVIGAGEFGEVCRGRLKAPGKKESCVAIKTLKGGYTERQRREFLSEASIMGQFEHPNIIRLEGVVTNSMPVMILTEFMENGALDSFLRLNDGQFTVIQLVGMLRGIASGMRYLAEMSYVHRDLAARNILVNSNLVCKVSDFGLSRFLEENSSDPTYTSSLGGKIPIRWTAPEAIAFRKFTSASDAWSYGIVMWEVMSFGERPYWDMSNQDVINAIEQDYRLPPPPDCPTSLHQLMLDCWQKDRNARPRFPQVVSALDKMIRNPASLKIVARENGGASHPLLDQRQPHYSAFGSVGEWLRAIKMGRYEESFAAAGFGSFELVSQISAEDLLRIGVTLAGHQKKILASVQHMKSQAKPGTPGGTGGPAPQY
The settings on record: at 0.1 µM.

In test [15] the target is T4, Ephrin type-B receptor 4 (Homo sapiens). The settings on record: at 1 µM.
The target in test [16] is Receptor tyrosine-protein kinase erbB-2 (Homo sapiens) (UniProt P04626). The settings on record: at 0.1 µM.
Test [17] has the same target. The settings on record: at 1 µM.
For test [18], the target named is Receptor tyrosine-protein kinase erbB-4 (Homo sapiens) (UniProt Q15303). The settings on record: at 0.1 µM.
Receptor tyrosine-protein kinase erbB-4 (Homo sapiens), sequence (Q15303 whole entry): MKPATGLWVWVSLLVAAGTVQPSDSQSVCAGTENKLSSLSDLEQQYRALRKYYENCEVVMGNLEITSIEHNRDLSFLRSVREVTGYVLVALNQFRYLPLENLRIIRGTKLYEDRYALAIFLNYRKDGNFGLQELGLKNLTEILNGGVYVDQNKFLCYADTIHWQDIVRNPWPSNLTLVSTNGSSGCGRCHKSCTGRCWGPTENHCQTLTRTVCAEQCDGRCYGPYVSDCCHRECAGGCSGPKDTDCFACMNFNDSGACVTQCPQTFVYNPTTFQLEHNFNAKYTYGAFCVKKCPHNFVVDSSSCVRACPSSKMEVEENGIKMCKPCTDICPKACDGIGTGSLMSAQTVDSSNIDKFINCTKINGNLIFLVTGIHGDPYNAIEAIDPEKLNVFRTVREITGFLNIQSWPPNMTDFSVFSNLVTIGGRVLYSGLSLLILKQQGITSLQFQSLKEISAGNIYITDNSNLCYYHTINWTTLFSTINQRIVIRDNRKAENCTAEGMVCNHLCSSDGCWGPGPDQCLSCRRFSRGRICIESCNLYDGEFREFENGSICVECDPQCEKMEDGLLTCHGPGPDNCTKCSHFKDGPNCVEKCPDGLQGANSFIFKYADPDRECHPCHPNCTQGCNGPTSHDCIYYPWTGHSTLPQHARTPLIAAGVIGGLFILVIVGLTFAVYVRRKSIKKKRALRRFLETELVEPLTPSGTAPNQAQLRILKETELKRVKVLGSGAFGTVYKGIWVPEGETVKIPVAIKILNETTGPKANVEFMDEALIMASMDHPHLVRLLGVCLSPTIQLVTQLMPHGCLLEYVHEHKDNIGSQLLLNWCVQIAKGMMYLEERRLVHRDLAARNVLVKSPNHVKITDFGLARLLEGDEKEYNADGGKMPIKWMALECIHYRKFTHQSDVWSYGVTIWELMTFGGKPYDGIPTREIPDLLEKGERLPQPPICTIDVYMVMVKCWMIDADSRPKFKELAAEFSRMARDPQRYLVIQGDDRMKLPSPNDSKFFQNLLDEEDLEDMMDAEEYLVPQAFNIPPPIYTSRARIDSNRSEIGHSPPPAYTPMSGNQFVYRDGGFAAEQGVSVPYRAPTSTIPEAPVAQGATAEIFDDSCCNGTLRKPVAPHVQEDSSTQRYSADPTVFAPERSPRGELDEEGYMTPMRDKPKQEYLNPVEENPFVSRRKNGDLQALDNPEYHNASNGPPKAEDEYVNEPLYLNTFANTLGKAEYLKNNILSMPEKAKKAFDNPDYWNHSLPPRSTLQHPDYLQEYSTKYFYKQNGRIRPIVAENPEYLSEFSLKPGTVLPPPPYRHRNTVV
The target is the same in test [19]. The settings on record: at 1 µM.
For test [20], the target named is Tyrosine-protein kinase Fer (Homo sapiens) (UniProt P16591). The settings on record: at 0.1 µM.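 Further: reported figures are averaged percent inhibition of FER.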
Tyrosine-protein kinase Fer (Homo sapiens), sequence (P16591 whole entry, looked up): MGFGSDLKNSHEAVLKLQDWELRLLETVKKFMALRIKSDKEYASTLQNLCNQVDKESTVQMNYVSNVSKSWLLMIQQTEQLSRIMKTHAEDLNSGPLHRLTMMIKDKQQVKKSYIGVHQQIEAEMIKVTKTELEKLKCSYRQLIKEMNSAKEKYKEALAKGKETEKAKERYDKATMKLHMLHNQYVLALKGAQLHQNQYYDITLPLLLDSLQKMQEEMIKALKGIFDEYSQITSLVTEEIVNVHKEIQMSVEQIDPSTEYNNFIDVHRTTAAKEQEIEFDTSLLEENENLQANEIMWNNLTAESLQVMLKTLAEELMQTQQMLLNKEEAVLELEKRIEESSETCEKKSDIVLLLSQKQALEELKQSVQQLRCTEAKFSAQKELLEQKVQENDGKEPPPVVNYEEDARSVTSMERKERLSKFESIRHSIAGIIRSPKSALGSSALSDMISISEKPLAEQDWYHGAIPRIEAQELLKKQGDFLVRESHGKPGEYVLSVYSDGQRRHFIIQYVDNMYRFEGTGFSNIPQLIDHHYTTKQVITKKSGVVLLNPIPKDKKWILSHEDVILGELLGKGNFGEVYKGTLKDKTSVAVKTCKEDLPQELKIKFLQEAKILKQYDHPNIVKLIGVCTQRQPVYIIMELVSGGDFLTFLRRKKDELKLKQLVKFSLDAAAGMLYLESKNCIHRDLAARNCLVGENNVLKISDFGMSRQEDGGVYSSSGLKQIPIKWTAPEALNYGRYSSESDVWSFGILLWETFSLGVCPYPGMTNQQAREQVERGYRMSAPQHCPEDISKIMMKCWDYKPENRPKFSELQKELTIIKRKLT

Ephrin type-A receptor 2 (Homo sapiens), sequence (P29317 whole entry): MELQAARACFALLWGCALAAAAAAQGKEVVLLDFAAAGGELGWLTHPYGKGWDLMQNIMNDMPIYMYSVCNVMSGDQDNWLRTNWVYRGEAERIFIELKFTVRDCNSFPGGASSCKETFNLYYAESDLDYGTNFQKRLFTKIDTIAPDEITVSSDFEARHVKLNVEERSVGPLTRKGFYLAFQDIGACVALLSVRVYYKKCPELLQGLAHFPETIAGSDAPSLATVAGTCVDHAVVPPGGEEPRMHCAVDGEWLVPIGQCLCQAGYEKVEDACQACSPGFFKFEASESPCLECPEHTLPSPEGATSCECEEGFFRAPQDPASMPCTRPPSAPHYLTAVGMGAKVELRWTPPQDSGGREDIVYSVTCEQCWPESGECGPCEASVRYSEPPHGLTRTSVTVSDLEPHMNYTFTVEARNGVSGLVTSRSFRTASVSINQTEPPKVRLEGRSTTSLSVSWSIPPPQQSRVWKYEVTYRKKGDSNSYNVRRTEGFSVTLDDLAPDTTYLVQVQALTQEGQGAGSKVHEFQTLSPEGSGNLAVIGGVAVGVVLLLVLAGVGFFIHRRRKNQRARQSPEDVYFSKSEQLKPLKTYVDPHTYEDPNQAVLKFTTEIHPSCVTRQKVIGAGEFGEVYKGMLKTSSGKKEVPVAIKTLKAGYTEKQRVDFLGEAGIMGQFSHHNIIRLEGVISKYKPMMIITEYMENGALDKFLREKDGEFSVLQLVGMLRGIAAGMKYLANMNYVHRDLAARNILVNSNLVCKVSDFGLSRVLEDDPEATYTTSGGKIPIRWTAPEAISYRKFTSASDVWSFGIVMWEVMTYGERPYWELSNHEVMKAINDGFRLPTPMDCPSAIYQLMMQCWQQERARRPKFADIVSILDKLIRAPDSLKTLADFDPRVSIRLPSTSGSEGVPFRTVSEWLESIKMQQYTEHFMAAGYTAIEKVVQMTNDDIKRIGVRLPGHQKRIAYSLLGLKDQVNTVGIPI
Epidermal growth factor receptor (Homo sapiens), P00533 [T790M], sequence (P00533 whole entry T790M): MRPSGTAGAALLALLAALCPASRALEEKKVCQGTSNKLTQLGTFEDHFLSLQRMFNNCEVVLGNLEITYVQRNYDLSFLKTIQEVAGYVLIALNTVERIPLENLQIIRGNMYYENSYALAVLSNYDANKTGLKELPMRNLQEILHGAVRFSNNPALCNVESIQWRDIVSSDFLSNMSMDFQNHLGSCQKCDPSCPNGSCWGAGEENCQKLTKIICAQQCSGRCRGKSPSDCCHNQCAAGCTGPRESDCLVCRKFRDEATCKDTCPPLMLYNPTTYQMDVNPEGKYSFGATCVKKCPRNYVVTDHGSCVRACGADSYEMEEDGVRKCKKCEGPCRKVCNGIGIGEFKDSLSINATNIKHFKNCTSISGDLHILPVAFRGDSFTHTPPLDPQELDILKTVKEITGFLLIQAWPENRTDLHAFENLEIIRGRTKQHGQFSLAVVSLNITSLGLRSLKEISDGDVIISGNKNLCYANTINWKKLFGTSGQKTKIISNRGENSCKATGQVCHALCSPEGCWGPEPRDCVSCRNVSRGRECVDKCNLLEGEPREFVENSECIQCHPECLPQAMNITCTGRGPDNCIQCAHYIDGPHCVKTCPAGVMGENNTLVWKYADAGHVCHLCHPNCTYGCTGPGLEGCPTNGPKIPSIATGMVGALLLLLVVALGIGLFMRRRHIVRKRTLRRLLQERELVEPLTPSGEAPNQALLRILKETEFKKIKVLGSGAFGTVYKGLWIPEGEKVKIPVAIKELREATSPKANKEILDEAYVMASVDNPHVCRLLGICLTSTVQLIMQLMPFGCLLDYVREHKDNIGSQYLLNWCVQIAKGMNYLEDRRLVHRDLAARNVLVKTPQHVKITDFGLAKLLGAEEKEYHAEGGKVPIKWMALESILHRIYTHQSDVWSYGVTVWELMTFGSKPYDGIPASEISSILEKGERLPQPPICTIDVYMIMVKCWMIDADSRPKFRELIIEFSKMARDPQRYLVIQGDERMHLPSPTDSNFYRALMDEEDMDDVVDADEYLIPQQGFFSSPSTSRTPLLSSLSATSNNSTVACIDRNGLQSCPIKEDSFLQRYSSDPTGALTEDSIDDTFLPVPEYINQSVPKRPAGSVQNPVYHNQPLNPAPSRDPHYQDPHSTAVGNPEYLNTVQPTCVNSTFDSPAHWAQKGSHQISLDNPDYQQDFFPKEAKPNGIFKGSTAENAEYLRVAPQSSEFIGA

As for `CNC(=O)c1cncc(/C=C/c2ccccc2Cl)c1`, the inhibition in test [1] was 5.34%; in test [2] it was 1.14%; in test [3], -0.51%; in test [4] it was 3.31%; in test [5] it was 2.6%; in test [6] it was 1.03%. For the same molecule, the inhibition in test [7] was 1.99%; in [8] it was 3.99%; in [9], 15%; in test [10], -0.8%; in test [11] it was 8.47%; in test [12], -1.27%. The inhibition is 1.05% in test [13]; -0.2% in test [14]; 4.63% in [15]; 0.54% in test [16]; 5.61% in test [17]; 3.2% in [18]. Besides, the inhibition in [19] was determined as 8.96%; in test [20] it was 2.91%.
Consider `Fc1ccc(-c2cc(-c3c[nH]nc3-c3ccccn3)ccn2)cc1`, for which the inhibition in test [1] was 5.56%; in test [2], -1.9%; in test [3], 6.43%; in [4], 1.25%; in [5], 0.94%; in test [6] it was 3.9%. For the same molecule, the inhibition was 4.31% in test [7]; 11.9% in test [8]; 14.8% in test [9]; 3.6% in test [10]; 10.6% in [11]; 7.2% in test [12]. Also, the inhibition in test [13] was 4.44%; in test [14], 3.71%; in test [15], 0.96%; in test [16] it was 4.82%; in test [17], 6.84%; in test [18], 8.5%. The inhibition amounted to 12.7% in test [19] and 4.53% in test [20].
For `CCOc1ccc2c(-c3ccnc(Nc4cccc(C(F)(F)F)c4)n3)cnn2n1`, the inhibition in [1] is -0.36%; in test [2], 0.8%; in test [3], 0.09%; in [4], 1.2%; in test [5] it was 0.67%; in [6], 1.59%. Also, the inhibition in [7] was 5.76%; in [8], 6.67%; in test [9], 9.91%; in test [10], 7.74%; in test [11] it was 9.64%; in [12] it was 3.96%. The inhibition in test [13] was 2.33%; in test [14] it was 1.01%; in test [15] it was 2.81%; in test [16], 4.13%; in [17] it was 2.54%; in [18], 7.09%. The results for the inhibition in test [19] and in [20] were 6.85% and 1.8%, respectively.

Usually inhibition stands for the drop in the measured response relative to a control, in per cent.
